Compounds without any hit were thinned out: in the full panel of roughly 83,000, 20% have a hit.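 The test compound was applied at a single concentration to cells in 96-well plates for 48 hours, and percent growth was recorded.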 Unmarked numbers belong to inactive results. Active and inactive are the calls of the source. The calls were made as follows: active = growth percent below 10; inactive = the rest.

This assay deals with COLO 205 colon. As to the kind of experiment: NCI-60 one-dose screen, 48 h (100 = growth as untreated, 0 = no growth, -100 = all killed). To be noted: 10 µM.
Turning to `ClCCN(CCCl)C(c1ccccc1)c1ccc(Cl)cc1` (stereo unspecified), the growth is 114%.
On to `CCCCn1cc(C(=O)/C(C#N)=C/c2cc3ccccc3nc2Cl)c2cc(OC)ccc21`, for which the growth is 104%.
In the case of `CCCCNCCc1ccccn1`, the growth was 117%.
On to `CC(=O)C1C(=O)N(C)C(=O)N(C)C1=O`, for which the growth is 114%.
Then `CC1(C)N=C(N)N=C(N)N1c1cccc(C(=O)Nc2cccc(S(=O)(=O)F)c2)c1`, with 120%; and `C[C@]12CC[C@@H]3C4=C(CC[C@H]3[C@@H]1CC[C@@H]2O)CC(=O)CC4`, with 117%; and `Oc1ccccc1OB(Oc1ccccc1O)N(CCCl)CCCl`, with 98.4%.
With `NC(Cc1ccc2c(c1)OCO2)c1ccc2c(c1)OCO2` (stereo unspecified), the growth is 99.9%.
Then `COc1ccc(-c2ccc(OC)c(OC)c2OC)cc1`, with -13.5% (active); and `CC1(C)N=C(N)N=C(N)N1c1ccc(CCCCc2ccc(S(=O)(=O)F)cc2)c(Cl)c1`, with 33.2%.
With `COc1ccc(C2=NN(c3ccccc3)C(c3sc(N(CCCl)CCCl)nc3Cl)C2)cc1` (stereo unspecified), the growth is 92.1%.
Take `N#CC1c2ccccc2C=CN1C(=O)c1ccc(N(CCCl)CCCl)cc1` (stereo unspecified): the growth was 103%.
For `CSc1ccccc1NP1(=O)OCC(C)([N+](=O)[O-])CO1` (stereo unspecified), the growth was 116%.
On to `Cc1ccc(N)cc1[As]=[As]c1cc(N)ccc1C` (stereo unspecified), for which the growth is -69.3% (active).
Turning to `C/C(=N/OC(=O)N(C)C)c1cc(Cl)ccc1Cl`, the growth is 100%.
For `CCC(C)[C@H]1O[C@]2(C=C[C@@H]1C)C[C@@H]1C[C@@H](C/C=C(\C)[C@@H](OC3C[C@H](OC)C(O[C@H]4C[C@H](OC)[C@@H](O)[C@H](C)O4)[C@H](C)O3)[C@@H](C)/C=C/C=C3\CO[C@@H]4[C@H](O)C(C)=C[C@@H](C(=O)O1)[C@]34O)O2` (stereo partly specified), the growth is -64.5% (active).

These data come from PubChem BioAssay (NCI).
